Source: PubChem BioAssay
L3MBTL1 block = L3MBTL1 (human) inhibition; hit rate 0.66% among 230,000; Potency, µM (top dose mostly 57.1 µM), actives largely listed as inhibitors; AlphaScreen L3MBTL1–H3K9me1 peptide binding; Q9Y468; further: nearly all actives have a fitted effect of over 60% in size
Target sequence (Q9Y468 whole entry, looked up): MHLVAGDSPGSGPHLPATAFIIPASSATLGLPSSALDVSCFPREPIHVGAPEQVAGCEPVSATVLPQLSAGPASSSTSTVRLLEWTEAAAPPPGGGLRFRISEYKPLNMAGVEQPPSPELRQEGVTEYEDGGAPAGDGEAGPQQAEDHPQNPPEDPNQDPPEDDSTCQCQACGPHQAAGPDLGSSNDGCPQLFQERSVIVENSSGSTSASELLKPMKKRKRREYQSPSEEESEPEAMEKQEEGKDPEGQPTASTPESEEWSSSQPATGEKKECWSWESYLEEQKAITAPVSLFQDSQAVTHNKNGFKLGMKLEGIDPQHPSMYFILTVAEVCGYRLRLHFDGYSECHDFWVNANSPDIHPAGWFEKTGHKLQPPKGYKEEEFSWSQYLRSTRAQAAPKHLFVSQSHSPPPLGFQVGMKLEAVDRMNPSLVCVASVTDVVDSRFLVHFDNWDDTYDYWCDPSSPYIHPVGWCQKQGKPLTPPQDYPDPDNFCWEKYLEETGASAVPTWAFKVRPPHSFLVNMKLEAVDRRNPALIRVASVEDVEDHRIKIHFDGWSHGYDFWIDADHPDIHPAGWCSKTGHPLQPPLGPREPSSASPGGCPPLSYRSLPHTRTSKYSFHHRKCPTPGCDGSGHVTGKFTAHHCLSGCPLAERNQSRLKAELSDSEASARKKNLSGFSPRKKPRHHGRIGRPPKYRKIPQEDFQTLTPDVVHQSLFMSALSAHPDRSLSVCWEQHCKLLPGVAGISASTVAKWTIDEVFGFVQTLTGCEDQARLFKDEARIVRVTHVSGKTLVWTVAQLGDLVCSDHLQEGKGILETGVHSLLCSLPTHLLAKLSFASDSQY
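AlphaScreen assay: L3MBTL1 (50 nM final) was preincubated 30 min at room temperature with biotinylated H3(1-15)K9me1 peptide (75 nM final), then 30 min with library compounds; streptavidin donor and nickel chelate acceptor beads (10 ug/mL final) added, 30 min dark.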
CtBP-E1A inh = blocks the CtBP interaction with E1A; hit rate 0.49% among 340,000; AlphaScreen GST-E1A/His-CtBP binding, 1536-well; hits give low values; activity change, % (concentration not given with the values); in the data active means activity change below about -65%; inconclusive means mostly about -30% to -63%
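Protein mix (5X: 125 nM each GST-E1A, His-CtBP) was incubated with pinned compound 2 h at 37 deg C in dark, in 50 mM Tris pH 8.0 buffer with 300 mM NaCl. Glutathione donor and nickel acceptor beads followed; AlphaScreen signal read after 1 h.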
Eya2 phos inh = inhibitors of human Eya2 phosphatase activity. hit rate 0.006% among 330,000. O00167. recombinant Eya2, OMFP fluorescence dephosphorylation (OMFP is methylfluorescein phosphate). Potency, µM (top dose mostly 76.9 µM), usual class: inhibitors
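Eya2 (0.2 uM) preincubated 10 min at ambient with compound, then OMFP substrate added at 50 uM; 10 min reaction in 50 mM HEPES pH 7.5, 50 mM NaCl, 5 uM MgCl2, 0.05% BSA, 1 mM DTT. Fluorescence read at Ex 485/Em 525 nm.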
Six1-Eya2 blk = inhibitors of human Six1/Eya2 interaction; hit rate 0.56% among 360,000; activity change, % (concentration not given with the values); Q15475+O00167; AlphaScreen GST-Six1/His-Eya2 binding, biochemical; hits give low values; in the data active means activity change below about -65%; inconclusive means mostly about -30% to -63%
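Homogeneous AlphaScreen proximity assay pairing GST-Six1 with His-tagged Eya2 (added as 5X mix: 250 nM and 500 nM) in 50 mM Tris pH 8.0, 300 mM NaCl, 1 mM TCEP. Glutathione donor and nickel acceptor beads; 1 h, 37 °C, dark.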
B2AR arrestin = recruits beta-arrestin to the human beta2-adrenergic receptor; P07550; beta-arrestin recruitment to beta2AR, cell-based reporter; Potency, µM (doses to about 46.1 µM), actives largely listed as activators; hit rate 0.02% among 330,000; further: nearly all actives have a fitted effect of over 65% in size
Numbers stand for hits; . = inactive; ? = inconclusive; / = not tested or not shown; [ ] = remark or other dose. Compounds with a hit are over-represented: about 0.9% of the library has one in this group of screens. Unless noted, the call rests on the fitted dose curve; in most records, active means well fitted curve in the direction sought with a large enough effect; inconclusive means small, poorly fitted or top-dose-only effect, or another doubt; inactive means no such curve, though single readings can be large; an effect the other way counts as inactive or inconclusive.

SMILES | L3MBTL1 block | CtBP-E1A inh | Eya2 phos inh | Six1-Eya2 blk | B2AR arrestin
Cc1ccc(/C=c2\sc3nc(-c4ccccc4Br)nn3c2=O)o1 | / | . | . | . | .
S=c1[nH]nc(-c2ccccn2)n1/N=C/c1cccs1 | 28µM | . | . | ? | .
Oc1cc(-c2cccnc2)cc2cccnc12 | 7.9µM | / | . | / | ?
O=C(NNS(=O)(=O)c1ccc(F)cc1)c1ccccc1 | . | . | . | . | .
Oc1c(Br)cc(/C=N/n2c(-c3ccccc3)n[nH]c2=S)c(Br)c1O | 0.79µM | / | . | / | .
Cc1cc(C)c2c(c1)-c1c(ssc1=S)C(C)(C)N2C(=O)CSc1nncn1C | ? | -67.0 | . | -66.8 | .
O=C1C(=Cc2cn(-c3ccccc3)nc2-c2ccc(OCc3ccc(Cl)cc3)cc2)SC(=S)N1CCS(=O)(=O)O | / | ? | / | -67 | /
CC(C)N(C(=O)CSc1ccc(S(=O)(=O)N2CCCCC2)cn1)C(C)C | . | . | . | . | .
CCCN(C(=O)c1ccc([N+](=O)[O-])c(C)c1)c1c(N)n(Cc2ccccc2)c(=O)[nH]c1=O | . | / | . | . | .
Oc1ccc(-c2csc(NCc3ccco3)n2)cc1 | / | . | . | . | .
O=C(CNC(=O)c1ccco1)N/N=C/c1ccc(O)cc1O | / | / | . | -86 | .
Cc1cc(C(C)(C)C)cc(C)c1S(=O)(=O)N1CCN(C(=O)c2cc([N+](=O)[O-])c[nH]c2=O)CC1 | / | . | . | . | .
COc1cccc(/C=N/NC(=O)CNC(=O)c2cccs2)c1O | / | -89 | . | -85 | .
Cc1c(N=NC2=C(O)CCCC2=O)c(=O)n(-c2ccccc2)n1C | . | -92 | . | -79 | .
O=C(NCc1nnc(SCC(=O)N2CCCC2)o1)c1ccccc1 | / | . | . | . | .
COc1ccccc1C(=O)Nc1ccc2c(c1)nc1n2CCN(Cc2ccccc2)C1 | . | . | . | . | .
Cc1ccc2c(CC(=O)NCc3ccc4c(c3)OCO4)coc2c1 | / | . | . | . | .
NC(=O)NN=C1CCN2CCCc3cccc1c32 | / | . | / | . | /
COc1cccc(C(NC(C)=O)c2ccc3cccnc3c2O)c1 (stereo unspecified) | ? | -91.3 | . | -66.8 | ?
Cc1ccc(N2C(=O)c3ccccc3C2C(=O)c2ccc(O)cc2O)cc1 (stereo unspecified) | 4.5µM | . | . | ? | .
CCOc1ccc(-c2c(C(=O)N/N=C/c3ccsc3)nnn2-c2nonc2N)cc1 | / | . | . | . | .
O=C1C(NS(=O)(=O)c2cccs2)=C(N2CCN(Cc3ccccc3)CC2)C(=O)c2ccccc21 | ? | / | . | -71.7 | .
O=c1c2ccccc2nc2c3ccccc3c(NCc3cccnc3)nn12 | ? | . | . | . | .
COc1cc2ccnc(C=NO)c2cc1OC | / | . | / | -85.9 | /
Cc1ccn2c(Nc3ccc4c(c3)OCO4)c(-c3ccccn3)nc2c1 | 8.91µM | -80.8 | . | -87.9 | .
SMILES | L3MBTL1 block | CtBP-E1A inh | Eya2 phos inh | Six1-Eya2 blk | B2AR arrestin
O=C(NNc1ccccn1)C(=O)NNS(=O)(=O)c1ccc(F)cc1 | . | -92 | . | -90 | .
Cc1nc2ncccn2c1-c1csc(Nc2ccccc2)n1 | . | . | . | -80.5 | .
Cc1cc(=O)[nH]c2c(N=Nc3ccc(O)cc3)c(N)nn12 | . | / | . | -77 | .
COc1ccc(CC(=O)N/N=C/C=C/c2ccc3c(c2)OCO3)cc1OC | . | . | ? | -68.8 | .
COC(=O)c1cc2c(-c3ccccc3)c(C)c3ccccn3c-2c1C(=O)OC | / | ? | . | -69 | .
Cn1c(=O)c(Nc2ccc(O)cc2)c2c3c(cccc31)C(=O)c1ccccc1-2 | 25µM | -73 | . | -77 | .
NC(=Nc1ccc(N)cc1)C(N)=Nc1ccc(N)cc1 | 32µM | ? | . | -65 | .
O=c1c2cc(O)c(O)cc2oc2cc(O)c(C3OC(CO)C(O)C(O)C3O)c(O)c12 (stereo unspecified) | 3.16µM | . | . | . | .
Cc1cc(NC(c2cccnc2)c2ccc3cccnc3c2O)no1 (stereo unspecified) | ? | -93 | . | -88 | .
Cn1c2cc(Br)sc2c2cnn(Cc3c(F)cccc3F)c(=O)c21 | . | / | . | / | .
Cc1cc(C)nc(SCc2ccc(C(=O)N/N=C/c3cccc(O)c3O)cc2)n1 | . | -96 | . | -95 | .
COc1ccccc1NCCC(=O)OCC(=O)Nc1cc([N+](=O)[O-])ccc1F | . | . | . | . | .
Cc1cc(Cl)c2oc(C(=O)N(C)CCc3cnn(C)c3)c(C)c2c1 | / | . | . | . | .
CCCC(=O)NNc1c2ccccc2nc2ccccc12 | . | . | . | . | .
CC(NC(=O)CCC(=O)Nc1ccccc1O)c1ccccc1 (stereo unspecified) | / | . | / | . | /
O=C1C(=Cc2cn(-c3ccccc3)nc2-c2ccc(OCc3ccccc3F)cc2)SC(=S)N1CCS(=O)(=O)O | / | . | / | -70 | /
COc1ccc(Nc2nc(-c3c(C)nc4ncccn34)cs2)cc1 | ? | / | . | ? | .
O=C(CSc1ccc(-c2ccccn2)nn1)c1ccc([N+](=O)[O-])cc1 | / | -83 | . | -67 | .
O=C1NC[C@H](CCCCN2CCN(CCC3CCCCC3)C(=O)C2=O)N(CCc2ccccc2)C1=O | / | . | / | . | /
N#Cc1c(SCC(=O)Nc2ccc(C(F)(F)F)cc2)sc2c(O)cc(=O)[nH]c12 | / | . | . | . | .
CCNC(=S)N=Nc1c(O)[nH]c2ccc([N+](=O)[O-])cc12 | . | -87.2 | . | -83.9 | .
O=C(NC(=S)Nc1ccc(N2CCCC2)cc1)c1ccc(F)cc1 | / | . | . | . | .
COC(=O)c1c(Cl)c2n3ccccc3c(C)c(-c3ccccc3)c-2c1C(=O)OC | ? | ? | . | -68 | .
Cc1[nH]c2c(C)cccc2c1CCNC(=O)c1ccc2c(c1[N+](=O)[O-])C(=O)c1ccccc1C2=O | . | -91.7 | . | -65.3 | .
CNc1ccc(Br)cc(C(=O)/C=C/c2cc(OC)ccc2OC)c1=O | 14µM | . | . | . | .
O=C(Nc1cccc(S(=O)(=O)NC2=NCCCCC2)c1)c1cc(-c2ccncc2)nc2ccccc12 | . | / | . | . | .
COc1cc(NC(=O)c2cc(=O)[nH]c3ccc(S(=O)(=O)N4CCOCC4)cc23)cc(OC)c1 | . | . | . | . | .
Cc1csc(NC(=O)c2cc(=O)[nH]c3ccc(S(=O)(=O)N4CCOCC4)cc23)n1 | . | -70 | . | ? | .
Oc1cccc(C(Nc2nccs2)c2ccc3cccnc3c2O)c1 (stereo unspecified) | ? | -81.4 | . | -82.9 | .
CN(C(=O)Cn1c(=O)oc2cc(S(=O)(=O)N3CCCC3)ccc21)C1CCCCC1 | / | . | . | . | .
